Data on two molecules can be found in ChEMBL document CHEMBL1961873, “Compounds: GSK PKIS; Assays: Nanosyn kinase panel” (2012).

Assay [1] deals with Protein kinase C gamma type (Homo sapiens) (UniProt P05129). Conditions: at 1 µM.
In assay [2] the target is T1, Protein kinase C iota type (Homo sapiens) (UniProt P41743).
T1 sequence (whole entry): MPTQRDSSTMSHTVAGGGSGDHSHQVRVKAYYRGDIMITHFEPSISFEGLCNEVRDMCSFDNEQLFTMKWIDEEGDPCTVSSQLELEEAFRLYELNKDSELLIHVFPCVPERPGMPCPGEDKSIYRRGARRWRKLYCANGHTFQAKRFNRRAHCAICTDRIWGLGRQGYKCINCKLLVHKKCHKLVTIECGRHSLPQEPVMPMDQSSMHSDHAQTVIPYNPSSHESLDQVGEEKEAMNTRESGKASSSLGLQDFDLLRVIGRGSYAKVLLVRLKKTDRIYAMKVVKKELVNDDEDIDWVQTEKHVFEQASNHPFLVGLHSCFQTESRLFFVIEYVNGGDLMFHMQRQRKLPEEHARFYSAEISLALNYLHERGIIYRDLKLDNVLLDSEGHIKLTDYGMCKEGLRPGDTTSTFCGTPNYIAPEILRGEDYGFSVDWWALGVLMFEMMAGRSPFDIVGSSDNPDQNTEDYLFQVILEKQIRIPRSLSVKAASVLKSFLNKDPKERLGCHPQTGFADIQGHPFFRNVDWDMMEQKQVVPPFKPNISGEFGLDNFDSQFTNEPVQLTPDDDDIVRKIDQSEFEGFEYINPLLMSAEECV
Conditions: at 0.1 µM.

For assay [3], the target named is T1, Protein kinase C iota type (Homo sapiens). As to conditions: at 1 µM.
The target in assay [4] is Protein kinase C theta type (Homo sapiens) (UniProt Q04759). As to conditions: at 0.1 µM.
Chain of Protein kinase C theta type (Homo sapiens) (Q04759 whole entry, looked up): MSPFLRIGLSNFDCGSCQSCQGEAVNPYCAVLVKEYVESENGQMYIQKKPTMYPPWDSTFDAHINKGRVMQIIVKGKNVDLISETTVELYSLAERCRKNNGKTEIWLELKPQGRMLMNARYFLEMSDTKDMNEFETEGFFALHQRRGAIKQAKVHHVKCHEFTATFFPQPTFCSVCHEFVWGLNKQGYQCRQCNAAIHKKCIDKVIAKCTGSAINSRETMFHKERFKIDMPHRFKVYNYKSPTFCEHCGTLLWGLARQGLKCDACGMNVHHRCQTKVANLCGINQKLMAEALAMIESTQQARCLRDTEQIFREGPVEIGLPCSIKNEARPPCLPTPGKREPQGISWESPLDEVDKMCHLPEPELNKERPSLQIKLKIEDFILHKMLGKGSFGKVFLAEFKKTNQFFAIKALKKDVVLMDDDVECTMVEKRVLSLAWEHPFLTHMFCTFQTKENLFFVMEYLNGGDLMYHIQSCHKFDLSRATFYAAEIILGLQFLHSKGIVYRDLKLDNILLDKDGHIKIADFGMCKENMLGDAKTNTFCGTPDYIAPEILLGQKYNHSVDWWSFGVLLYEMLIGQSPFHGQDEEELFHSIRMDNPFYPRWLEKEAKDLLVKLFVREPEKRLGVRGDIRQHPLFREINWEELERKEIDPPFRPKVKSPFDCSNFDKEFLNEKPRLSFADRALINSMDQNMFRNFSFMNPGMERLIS
For assay [5] the target is unchanged. As to conditions: at 1 µM.
In assay [6] the target is Protein kinase C beta type (Homo sapiens) (UniProt P05771). As to conditions: at 0.1 µM.
Chain of Protein kinase C beta type (Homo sapiens) (P05771 2-671 limits assumed): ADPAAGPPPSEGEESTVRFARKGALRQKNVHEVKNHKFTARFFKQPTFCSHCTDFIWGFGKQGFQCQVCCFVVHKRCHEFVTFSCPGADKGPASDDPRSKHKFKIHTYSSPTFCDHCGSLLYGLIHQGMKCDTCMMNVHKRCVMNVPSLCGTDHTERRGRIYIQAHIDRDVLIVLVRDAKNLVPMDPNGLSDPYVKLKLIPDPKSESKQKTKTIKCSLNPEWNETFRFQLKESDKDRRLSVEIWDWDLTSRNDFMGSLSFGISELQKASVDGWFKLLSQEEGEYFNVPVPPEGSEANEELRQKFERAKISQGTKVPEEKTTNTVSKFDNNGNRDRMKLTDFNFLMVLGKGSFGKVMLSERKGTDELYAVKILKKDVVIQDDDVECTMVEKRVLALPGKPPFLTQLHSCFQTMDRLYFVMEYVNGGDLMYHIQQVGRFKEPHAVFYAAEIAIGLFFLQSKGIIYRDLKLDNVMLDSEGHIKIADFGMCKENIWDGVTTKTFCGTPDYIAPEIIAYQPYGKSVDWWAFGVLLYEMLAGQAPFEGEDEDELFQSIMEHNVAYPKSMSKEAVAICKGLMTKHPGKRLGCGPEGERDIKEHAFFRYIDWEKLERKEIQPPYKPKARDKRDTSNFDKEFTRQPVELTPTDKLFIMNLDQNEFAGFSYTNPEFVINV
Assay [7] has the same target. Conditions: at 1 µM.
In assay [8] the target is T2, Serine/threonine-protein kinase D1 (Homo sapiens) (UniProt Q15139).
T2 sequence (whole entry): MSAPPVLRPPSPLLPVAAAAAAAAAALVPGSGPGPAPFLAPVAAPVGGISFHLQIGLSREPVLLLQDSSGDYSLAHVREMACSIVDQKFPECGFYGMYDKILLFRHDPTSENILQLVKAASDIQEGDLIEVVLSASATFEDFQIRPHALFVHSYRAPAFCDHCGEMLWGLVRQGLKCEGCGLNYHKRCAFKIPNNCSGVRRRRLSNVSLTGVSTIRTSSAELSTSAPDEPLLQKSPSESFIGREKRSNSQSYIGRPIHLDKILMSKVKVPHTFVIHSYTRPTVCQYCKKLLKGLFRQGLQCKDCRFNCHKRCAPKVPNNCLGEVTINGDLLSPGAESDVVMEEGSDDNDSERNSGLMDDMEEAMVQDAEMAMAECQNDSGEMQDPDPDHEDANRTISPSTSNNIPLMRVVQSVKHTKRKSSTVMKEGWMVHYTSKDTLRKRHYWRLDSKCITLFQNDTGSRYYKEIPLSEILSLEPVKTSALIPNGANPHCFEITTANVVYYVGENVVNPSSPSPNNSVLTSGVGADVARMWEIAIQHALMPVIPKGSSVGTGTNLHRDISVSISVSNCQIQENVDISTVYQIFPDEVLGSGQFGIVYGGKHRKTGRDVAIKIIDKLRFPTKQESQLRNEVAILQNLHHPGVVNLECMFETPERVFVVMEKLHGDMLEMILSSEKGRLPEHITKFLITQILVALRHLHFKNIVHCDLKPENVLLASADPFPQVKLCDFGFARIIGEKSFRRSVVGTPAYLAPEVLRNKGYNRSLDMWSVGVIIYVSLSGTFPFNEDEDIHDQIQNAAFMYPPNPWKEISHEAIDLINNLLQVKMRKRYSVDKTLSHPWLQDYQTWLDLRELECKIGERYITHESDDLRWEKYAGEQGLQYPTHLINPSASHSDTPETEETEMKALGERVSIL
Conditions: at 0.1 µM.

Assay [9] deals with T2, Serine/threonine-protein kinase D1 (Homo sapiens). Conditions: at 1 µM.
The target in assay [10] is T3, Serine/threonine-protein kinase D2 (Homo sapiens) (UniProt Q9BZL6).
T3 sequence (whole entry): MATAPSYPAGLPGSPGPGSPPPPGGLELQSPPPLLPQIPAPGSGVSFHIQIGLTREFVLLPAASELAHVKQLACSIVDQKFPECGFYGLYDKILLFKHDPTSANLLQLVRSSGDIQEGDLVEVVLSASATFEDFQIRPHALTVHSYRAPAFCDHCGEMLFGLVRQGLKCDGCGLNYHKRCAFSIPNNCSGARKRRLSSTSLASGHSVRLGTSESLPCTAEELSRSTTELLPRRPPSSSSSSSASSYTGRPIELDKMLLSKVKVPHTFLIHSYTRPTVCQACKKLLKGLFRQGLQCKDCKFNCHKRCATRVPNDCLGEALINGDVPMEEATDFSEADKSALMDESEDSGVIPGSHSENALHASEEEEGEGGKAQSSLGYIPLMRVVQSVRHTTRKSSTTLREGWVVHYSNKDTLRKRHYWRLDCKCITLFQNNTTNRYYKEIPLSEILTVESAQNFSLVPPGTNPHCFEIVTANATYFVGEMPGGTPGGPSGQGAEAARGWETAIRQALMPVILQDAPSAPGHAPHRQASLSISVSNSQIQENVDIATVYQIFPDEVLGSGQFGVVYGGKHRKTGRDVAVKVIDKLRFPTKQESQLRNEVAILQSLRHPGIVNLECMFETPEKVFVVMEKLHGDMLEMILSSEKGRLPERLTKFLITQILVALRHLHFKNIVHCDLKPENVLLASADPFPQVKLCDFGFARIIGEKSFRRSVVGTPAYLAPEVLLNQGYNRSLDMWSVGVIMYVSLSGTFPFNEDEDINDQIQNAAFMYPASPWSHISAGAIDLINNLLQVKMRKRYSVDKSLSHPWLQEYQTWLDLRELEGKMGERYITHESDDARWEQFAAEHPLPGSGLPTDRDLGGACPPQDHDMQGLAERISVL
Conditions: at 0.1 µM.

Assay [11] addresses T3, Serine/threonine-protein kinase D2 (Homo sapiens). Conditions: at 1 µM.
Assay [12] concerns the target T4, Serine/threonine-protein kinase D3 (Homo sapiens) (UniProt O94806).
T4 sequence (whole entry): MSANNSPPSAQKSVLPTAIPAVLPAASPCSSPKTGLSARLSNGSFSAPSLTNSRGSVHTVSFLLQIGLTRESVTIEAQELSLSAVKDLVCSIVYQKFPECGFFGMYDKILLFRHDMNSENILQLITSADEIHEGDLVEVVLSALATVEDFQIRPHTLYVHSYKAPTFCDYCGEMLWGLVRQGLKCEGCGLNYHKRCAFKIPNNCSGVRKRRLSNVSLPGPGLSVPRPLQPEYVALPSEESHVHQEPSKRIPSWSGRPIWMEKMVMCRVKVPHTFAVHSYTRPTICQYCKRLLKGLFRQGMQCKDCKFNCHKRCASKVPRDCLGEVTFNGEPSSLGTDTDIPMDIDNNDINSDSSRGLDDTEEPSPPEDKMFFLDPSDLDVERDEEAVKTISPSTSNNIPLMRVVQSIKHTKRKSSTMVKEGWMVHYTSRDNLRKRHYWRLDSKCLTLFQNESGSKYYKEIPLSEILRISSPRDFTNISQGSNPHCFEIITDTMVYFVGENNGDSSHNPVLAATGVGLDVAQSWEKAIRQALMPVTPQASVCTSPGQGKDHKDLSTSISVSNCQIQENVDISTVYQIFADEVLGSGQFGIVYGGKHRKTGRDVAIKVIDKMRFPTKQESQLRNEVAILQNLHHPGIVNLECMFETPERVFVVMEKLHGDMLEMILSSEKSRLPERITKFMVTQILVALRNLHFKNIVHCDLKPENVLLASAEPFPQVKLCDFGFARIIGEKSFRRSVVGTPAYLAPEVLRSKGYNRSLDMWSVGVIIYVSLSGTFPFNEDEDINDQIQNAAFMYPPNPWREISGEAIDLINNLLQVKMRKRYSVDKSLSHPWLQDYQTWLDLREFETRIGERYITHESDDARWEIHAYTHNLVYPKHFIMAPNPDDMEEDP
Conditions: at 0.1 µM.

In assay [13] the target is T4, Serine/threonine-protein kinase D3 (Homo sapiens). Conditions: at 1 µM.
For assay [14], the target named is T5, cGMP-dependent protein kinase 1 (Homo sapiens) (UniProt Q13976).
T5 sequence (whole entry): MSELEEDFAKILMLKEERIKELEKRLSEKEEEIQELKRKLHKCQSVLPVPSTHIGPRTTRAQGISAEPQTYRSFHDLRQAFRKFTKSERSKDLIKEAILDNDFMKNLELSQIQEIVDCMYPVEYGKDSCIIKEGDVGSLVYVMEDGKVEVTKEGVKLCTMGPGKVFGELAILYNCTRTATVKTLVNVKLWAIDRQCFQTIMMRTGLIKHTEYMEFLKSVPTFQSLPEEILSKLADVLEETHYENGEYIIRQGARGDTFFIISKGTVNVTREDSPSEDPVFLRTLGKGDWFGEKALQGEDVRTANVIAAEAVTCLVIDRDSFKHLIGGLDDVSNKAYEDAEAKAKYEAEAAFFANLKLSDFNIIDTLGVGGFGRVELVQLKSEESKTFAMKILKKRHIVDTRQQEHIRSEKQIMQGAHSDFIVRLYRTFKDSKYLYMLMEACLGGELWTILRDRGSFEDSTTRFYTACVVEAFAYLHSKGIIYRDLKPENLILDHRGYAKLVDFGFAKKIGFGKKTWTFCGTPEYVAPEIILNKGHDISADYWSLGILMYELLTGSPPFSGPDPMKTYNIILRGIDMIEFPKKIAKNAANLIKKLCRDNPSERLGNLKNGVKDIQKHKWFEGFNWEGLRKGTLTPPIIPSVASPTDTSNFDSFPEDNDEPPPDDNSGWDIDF
As to conditions: at 0.1 µM.

In assay [15] the target is T5, cGMP-dependent protein kinase 1 (Homo sapiens). Conditions: at 1 µM.
Assay [16] addresses T6, cGMP-dependent protein kinase 2 (Homo sapiens) (UniProt Q13237).
T6 sequence (whole entry): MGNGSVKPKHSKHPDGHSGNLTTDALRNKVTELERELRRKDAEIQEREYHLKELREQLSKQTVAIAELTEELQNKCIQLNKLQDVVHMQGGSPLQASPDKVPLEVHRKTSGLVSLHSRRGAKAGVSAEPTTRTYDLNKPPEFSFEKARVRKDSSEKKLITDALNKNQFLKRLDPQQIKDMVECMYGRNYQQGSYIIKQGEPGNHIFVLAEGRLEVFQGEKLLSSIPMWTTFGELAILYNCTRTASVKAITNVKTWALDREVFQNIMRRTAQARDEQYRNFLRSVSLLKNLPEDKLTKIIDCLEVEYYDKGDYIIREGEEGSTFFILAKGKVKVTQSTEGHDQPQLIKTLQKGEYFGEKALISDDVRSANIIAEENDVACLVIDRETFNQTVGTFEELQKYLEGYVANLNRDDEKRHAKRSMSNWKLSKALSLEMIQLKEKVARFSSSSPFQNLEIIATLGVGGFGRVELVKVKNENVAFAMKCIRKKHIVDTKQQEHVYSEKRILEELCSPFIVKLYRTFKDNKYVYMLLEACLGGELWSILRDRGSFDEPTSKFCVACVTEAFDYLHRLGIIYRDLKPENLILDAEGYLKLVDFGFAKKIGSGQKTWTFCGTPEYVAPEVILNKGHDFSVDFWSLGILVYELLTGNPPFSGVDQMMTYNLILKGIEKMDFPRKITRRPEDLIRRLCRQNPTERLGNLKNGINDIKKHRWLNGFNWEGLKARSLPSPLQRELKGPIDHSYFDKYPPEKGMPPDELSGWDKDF
As to conditions: at 0.1 µM.

Assay [17] has as its target T6, cGMP-dependent protein kinase 2 (Homo sapiens). Conditions: at 1 µM.
Assay [18] has as its target T7, cAMP-dependent protein kinase catalytic subunit PRKX (Homo sapiens) (UniProt P51817).
T7 sequence (whole entry): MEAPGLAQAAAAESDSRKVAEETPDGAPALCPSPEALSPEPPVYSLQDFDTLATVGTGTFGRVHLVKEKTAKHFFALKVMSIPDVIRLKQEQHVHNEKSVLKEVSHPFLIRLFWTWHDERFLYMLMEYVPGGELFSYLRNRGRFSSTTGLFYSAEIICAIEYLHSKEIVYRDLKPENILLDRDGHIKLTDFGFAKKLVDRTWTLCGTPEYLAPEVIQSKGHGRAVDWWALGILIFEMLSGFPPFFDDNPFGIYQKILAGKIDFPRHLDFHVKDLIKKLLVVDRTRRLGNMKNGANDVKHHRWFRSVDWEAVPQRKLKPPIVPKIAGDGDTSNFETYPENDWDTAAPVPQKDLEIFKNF
Conditions: at 0.1 µM.

Assay [19] addresses T7, cAMP-dependent protein kinase catalytic subunit PRKX (Homo sapiens). As to conditions: at 1 µM.
For assay [20], the target named is Rho-associated protein kinase 1 (Homo sapiens) (UniProt Q13464). As to conditions: at 0.1 µM.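 Further: values are mean percent inhibition of ROCK1.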
Chain of Rho-associated protein kinase 1 (Homo sapiens) (Q13464 2-1354 limits assumed): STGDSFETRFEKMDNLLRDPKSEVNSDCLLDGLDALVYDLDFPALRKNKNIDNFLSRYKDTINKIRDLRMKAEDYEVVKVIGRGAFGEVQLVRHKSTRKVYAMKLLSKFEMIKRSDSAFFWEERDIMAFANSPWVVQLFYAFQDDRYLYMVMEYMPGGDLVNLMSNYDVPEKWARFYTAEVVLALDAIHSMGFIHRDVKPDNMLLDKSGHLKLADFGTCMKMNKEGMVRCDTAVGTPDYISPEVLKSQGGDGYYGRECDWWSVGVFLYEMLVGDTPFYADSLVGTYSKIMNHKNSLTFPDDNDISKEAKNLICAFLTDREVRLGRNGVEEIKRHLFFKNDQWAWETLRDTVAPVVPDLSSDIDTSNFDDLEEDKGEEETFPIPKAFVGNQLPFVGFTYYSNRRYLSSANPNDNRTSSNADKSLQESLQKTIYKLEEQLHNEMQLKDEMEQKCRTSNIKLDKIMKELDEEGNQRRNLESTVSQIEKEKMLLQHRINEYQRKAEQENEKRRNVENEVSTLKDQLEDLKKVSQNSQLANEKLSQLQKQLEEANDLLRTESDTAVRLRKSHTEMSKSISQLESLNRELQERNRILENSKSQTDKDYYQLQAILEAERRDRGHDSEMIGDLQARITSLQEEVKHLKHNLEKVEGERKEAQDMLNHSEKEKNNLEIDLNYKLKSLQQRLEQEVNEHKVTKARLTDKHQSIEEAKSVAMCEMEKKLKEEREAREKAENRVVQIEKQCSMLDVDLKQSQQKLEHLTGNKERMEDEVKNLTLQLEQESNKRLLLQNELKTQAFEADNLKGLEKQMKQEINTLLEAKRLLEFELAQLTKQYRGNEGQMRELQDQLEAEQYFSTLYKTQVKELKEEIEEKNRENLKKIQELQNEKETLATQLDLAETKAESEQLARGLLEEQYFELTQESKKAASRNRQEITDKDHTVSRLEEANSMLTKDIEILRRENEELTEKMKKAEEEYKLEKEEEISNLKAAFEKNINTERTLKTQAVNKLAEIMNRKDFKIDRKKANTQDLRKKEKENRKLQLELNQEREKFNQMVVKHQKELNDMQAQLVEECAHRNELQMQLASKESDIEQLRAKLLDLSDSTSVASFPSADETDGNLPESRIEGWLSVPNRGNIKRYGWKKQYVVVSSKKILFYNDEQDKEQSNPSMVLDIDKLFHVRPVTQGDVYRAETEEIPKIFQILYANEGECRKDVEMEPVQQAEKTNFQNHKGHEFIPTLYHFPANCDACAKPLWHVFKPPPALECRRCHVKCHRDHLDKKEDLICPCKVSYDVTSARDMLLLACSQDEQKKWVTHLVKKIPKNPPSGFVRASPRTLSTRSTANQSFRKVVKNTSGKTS

Regarding `CCS(=O)(=O)c1ccc(OC)c(Nc2ncc(-c3cccc(-c4ccccc4F)c3)o2)c1`, the inhibition in [1] was 0.81%; in assay [2], 1.05%; in [3] it was 3.5%; in assay [4] it was -0.12%; in assay [5], 2.52%; in [6], -0.13%. Moreover, the inhibition in assay [7] was found to be 1.06%; in assay [8], 1.19%; in [9], 1.23%; in assay [10] it was 1.33%; in assay [11] it was 1.19%; in assay [12], 1.19%. Besides, the inhibition is 1.54% in assay [13]; 0.11% in assay [14]; 3.03% in assay [15]; 1.57% in assay [16]; 2.1% in assay [17]; 0.93% in [18]. For the same molecule, the inhibition in [19] is 0.98%; in assay [20], -2.02%.
As to `Fc1ccc(-c2ncn(C3CCNCC3)c2-c2ccnc(Oc3ccc4c(c3)OCO4)n2)cc1`, the inhibition in [1] is 6.16%; in [2] it was 4.45%; in [3] it was 4.29%; in assay [4], 3.38%; in assay [5] it was 3.39%; in [6], 1.38%. In addition, the inhibition was found to be 5.69% in assay [7]; 4.85% in [8]; 12.4% in assay [9]; 5.35% in [10]; 9.53% in assay [11]; 5.01% in assay [12]. Besides, the inhibition in assay [13] came out at 9.26%; in assay [14], 2.62%; in assay [15], 2.47%; in assay [16] it was 3.43%; in assay [17], 2.62%; in assay [18], 1.9%. Besides, the inhibition in assay [19] is 2.4%; in [20], 2.94%.
